Assay results published in the supplement of paper PMC10646978.
± gives the standard deviation.

What follows are molecules tested on RAW-Dual (murine macrophage reporter line) (assay: NF-kB reporter (SEAP) activity fold change vs agonist alone; higher = enhanced NF-kB activity). Settings: modulator concentration 10 µM; agonist: MPLA […].
How it was run: (§1)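 In 384-well plates holding 50 000 RAW-Dual murine macrophage reporter cells per well, compound at 10 μM final was pre-incubated for 1 hour at 37 °C, after which a PRR agonist was added overnight. Supernatant SEAP read with QUANTI-Blue at 620 nm absorbance reported NF-κB, and Lucia luciferase read with QUANTI-Luc luminescence reported IRF. Fold change values come from dividing each reporter signal by the mean of agonist-only control wells on the same plate, averaged over replicate plates with propagated errors.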
`CCOc1ccc(OCCCCOc2cccc(C)c2)cc1` showed an NF-kB reporter of 0.932 ± 0.082.
With `O=C(CCc1csc(NC(=O)c2ccco2)n1)Nc1ccc(Cl)cc1` the NF-kB reporter was 0.973 ± 0.097.
`COc1ccc(Nc2nc(Nc3ccc4ncccc4c3)nc(N3CCOCC3)n2)cc1` was tested, and the NF-kB reporter was 2.85 ± 0.15.
For `O=C(NC12CC3CC(CC(C3)C1)C2)N1CCOCC1`, the NF-kB reporter was 0.989 ± 0.12.
`CC[C@H](C)C(=O)O[C@H]1C[C@@H](C)C=C2C=C[C@H](C)[C@H](CC[C@@H]3C[C@@H](O)CC(=O)O3)[C@H]21` was tested, and the NF-kB reporter was 1.77 ± 0.078.
With `CC(=O)Nc1ccc(NC(=S)NC(=O)C=Cc2ccc(Cl)cc2)cc1` the NF-kB reporter was 0.946 ± 0.025.
`COc1ccc(C=NNC(=O)CSc2nnc(-c3ccccc3)n2-c2ccccc2)cc1OC` showed an NF-kB reporter of 1.09 ± 0.045.
Molecule `Cl.Fc1ccc(C2CCNCC2COc2ccc3c(c2)OCO3)cc1` (stereo unspecified) has an NF-kB reporter of 0.918 ± 0.058.
`CCCOc1ccc(C=CC(=O)Nc2ccc(S(=O)(=O)Nc3ncccn3)cc2)cc1OC` showed an NF-kB reporter of 0.963 ± 0.092.
`O=c1c(O)c(-c2cc(O)c(O)c(O)c2)oc2cc(O)cc(O)c12` gave an NF-kB reporter of 0.968 ± 0.064.
Work on `CC(=NNC(=O)COc1ccc(Cl)cc1[N+](=O)[O-])c1cccc(Br)c1` yielded an NF-kB reporter of 0.89 ± 0.053.
For `CCCCCn1c(=O)[nH]c2cc(C(=O)N3CCN(C(=O)OCC)CC3)ccc2c1=O`, the NF-kB reporter was 1.02 ± 0.069.
`CC(C)(C)NCC(=O)Nc1ccc(S(N)(=O)=O)cc1` was tested, and the NF-kB reporter was 1.06 ± 0.091.
Work on `NC(=O)c1ccc(N2CCOCC2)c([N+](=O)[O-])c1` yielded an NF-kB reporter of 0.935 ± 0.026.
In the case of `O=C(c1ccc(OC(F)(F)F)cc1)N1CCC(Oc2cccnn2)CC1`, the NF-kB reporter is reported as 0.926 ± 0.049.
`CC(NCCC(c1ccccc1)c1ccccc1)c1ccccc1.Cl` (stereo unspecified) gave an NF-kB reporter of 0.67 ± 0.075.
Work on `COc1ccc(CCN(C)CCCC(C#N)(c2ccc(OC)c(OC)c2)C(C)C)cc1OC.Cl` (stereo unspecified) yielded an NF-kB reporter of 1.12 ± 0.082.
With `O=C1C(N2CCC(O)C2)CCN1CC(F)(F)F` (stereo unspecified) the NF-kB reporter was 0.876 ± 0.086.
In the case of `Fc1ccc(CN2CCc3c([nH]c4ccccc34)C2)c(F)c1`, the NF-kB reporter is reported as 0.62 ± 0.082.
`O=C(NCCCn1ccc2cccnc21)c1nc2ccccc2s1` gave an NF-kB reporter of 1.09 ± 0.07.
For `CCn1cc(C(=O)O)c(=O)c2cc(F)c(N3CCN(C)CC3)cc21.CS(=O)(=O)O`, the NF-kB reporter was 0.938 ± 0.096.

Each molecule was assayed on RAW-Dual (murine macrophage reporter line) (assay: IRF reporter (Lucia luciferase) activity fold change vs agonist alone; higher = enhanced IRF activity). Settings: modulator concentration 10 µM; agonist: 3'3'-cGAMP 10 ug/mL.
How it was run: as §1
In the case of `CC(C(=O)O)c1ccc(C(=O)c2cccs2)cc1` (stereo unspecified), the IRF reporter is reported as 0.97 ± 0.03.
Molecule `CCOC(=O)Nc1ccc(NCc2ccc(F)cc2)nc1N.O=C(O)/C=C/C(=O)O` has an IRF reporter of 0.678 ± 0.043.
Molecule `O=C(NC1CCCCCC1)c1ccc([N+](=O)[O-])cc1Cl` has an IRF reporter of 0.804 ± 0.035.
`Cc1cc(CCNC(=O)c2nc3ccccc3s2)nn1C` showed an IRF reporter of 0.953 ± 0.052.
Work on `CCC(=O)Nc1ccc(S(=O)(=O)N2CCC(Oc3ncnc(CC)c3F)C2)c(C)c1` (stereo unspecified) yielded an IRF reporter of 0.919 ± 0.055.
`Cl.O=S(=O)(c1cccc2cnccc12)N1CCCNCC1` showed an IRF reporter of 0.825 ± 0.033.
Molecule `N#CC(=Cc1ccc(-c2ccc(Cl)cc2)o1)C(N)=O` has an IRF reporter of 1.07 ± 0.049.
Work on `O=C1CC(c2ccc(O)cc2)Oc2cc(O)cc(O)c21` (stereo unspecified) yielded an IRF reporter of 0.746 ± 0.031.
Molecule `Cc1noc(C)c1CN1CCC(C(F)(F)F)CC1.Cl` has an IRF reporter of 1.09 ± 0.072.
With `Cc1cccc(OCCCOc2cccc3cccnc23)c1C` the IRF reporter was 0.974 ± 0.053.
Molecule `COC(=O)C1C(=O)C(=CNc2ccccc2C)C(=O)CC1(C)C` (stereo unspecified) has an IRF reporter of 0.993 ± 0.049.
`Cc1ccc(-c2ncnn2-c2ccc(Cl)cc2)cc1` was tested, and the IRF reporter was 0.695 ± 0.036.
With `COc1ccnc(CS(=O)c2nc3ccc(OC(F)F)cc3[nH]2)c1OC` (stereo unspecified) the IRF reporter was 0.901 ± 0.056.
For `Cc1cc(OC2CN(C(=O)Cn3cnc4ccccc43)C2)cc(=O)n1C1CC1`, the IRF reporter was 1 ± 0.04.
`COc1ccc(-c2ccc(OCCNC(=O)Cc3ccc(Br)cc3)nn2)cc1` was tested, and the IRF reporter was 1.02 ± 0.085.
For `CCS(=O)(=O)N1CCC2(CC1)NC(=O)N(CCOc1ccccc1)C2=O`, the IRF reporter was 0.996 ± 0.047.
`Cc1nc2ccc(CN(C)c3ccc(C(=O)N[C@@H](CCC(=O)O)C(=O)O)s3)cc2c(=O)[nH]1` was tested, and the IRF reporter was 0.863 ± 0.042.
For `COc1ccc(Cc2nnc(C3CCN(S(C)(=O)=O)CC3)s2)cc1`, the IRF reporter was 1.06 ± 0.093.
In the case of `NC(=O)CN1C(=O)C2C3c4ccccc4C(c4ccccc43)C2C1=O` (stereo unspecified), the IRF reporter is reported as 0.938 ± 0.065.
`CCOc1ccc(OCCCCOc2cccc(C)c2)cc1` gave an IRF reporter of 1 ± 0.051.
Molecule `O=C(CCc1csc(NC(=O)c2ccco2)n1)Nc1ccc(Cl)cc1` has an IRF reporter of 0.883 ± 0.045.
`COc1ccc(Nc2nc(Nc3ccc4ncccc4c3)nc(N3CCOCC3)n2)cc1` gave an IRF reporter of 0.34 ± 0.015.
In the case of `O=C(NC12CC3CC(CC(C3)C1)C2)N1CCOCC1`, the IRF reporter is reported as 0.993 ± 0.027.
For `CC[C@H](C)C(=O)O[C@H]1C[C@@H](C)C=C2C=C[C@H](C)[C@H](CC[C@@H]3C[C@@H](O)CC(=O)O3)[C@H]21`, the IRF reporter was 0.639 ± 0.058.
`CC(=O)Nc1ccc(NC(=S)NC(=O)C=Cc2ccc(Cl)cc2)cc1` showed an IRF reporter of 0.838 ± 0.089.
In the case of `COc1ccc(C=NNC(=O)CSc2nnc(-c3ccccc3)n2-c2ccccc2)cc1OC`, the IRF reporter is reported as 0.845 ± 0.059.
Molecule `Cl.Fc1ccc(C2CCNCC2COc2ccc3c(c2)OCO3)cc1` (stereo unspecified) has an IRF reporter of 0.916 ± 0.041.
In the case of `CCCOc1ccc(C=CC(=O)Nc2ccc(S(=O)(=O)Nc3ncccn3)cc2)cc1OC`, the IRF reporter is reported as 0.982 ± 0.035.
In the case of `O=c1c(O)c(-c2cc(O)c(O)c(O)c2)oc2cc(O)cc(O)c12`, the IRF reporter is reported as 0.582 ± 0.035.
`CC(=NNC(=O)COc1ccc(Cl)cc1[N+](=O)[O-])c1cccc(Br)c1` showed an IRF reporter of 0.983 ± 0.032.
With `CCCCCn1c(=O)[nH]c2cc(C(=O)N3CCN(C(=O)OCC)CC3)ccc2c1=O` the IRF reporter was 1.01 ± 0.035.
In the case of `CC(C)(C)NCC(=O)Nc1ccc(S(N)(=O)=O)cc1`, the IRF reporter is reported as 1.02 ± 0.049.
In the case of `NC(=O)c1ccc(N2CCOCC2)c([N+](=O)[O-])c1`, the IRF reporter is reported as 0.984 ± 0.067.
`O=C(c1ccc(OC(F)(F)F)cc1)N1CCC(Oc2cccnn2)CC1` was tested, and the IRF reporter was 1.03 ± 0.073.
`CC(NCCC(c1ccccc1)c1ccccc1)c1ccccc1.Cl` (stereo unspecified) gave an IRF reporter of 0.735 ± 0.058.
In the case of `COc1ccc(CCN(C)CCCC(C#N)(c2ccc(OC)c(OC)c2)C(C)C)cc1OC.Cl` (stereo unspecified), the IRF reporter is reported as 0.572 ± 0.018.
`O=C1C(N2CCC(O)C2)CCN1CC(F)(F)F` (stereo unspecified) gave an IRF reporter of 1.03 ± 0.053.
For `Fc1ccc(CN2CCc3c([nH]c4ccccc34)C2)c(F)c1`, the IRF reporter was 0.909 ± 0.029.
In the case of `O=C(NCCCn1ccc2cccnc21)c1nc2ccccc2s1`, the IRF reporter is reported as 0.813 ± 0.071.
Work on `CCn1cc(C(=O)O)c(=O)c2cc(F)c(N3CCN(C)CC3)cc21.CS(=O)(=O)O` yielded an IRF reporter of 0.858 ± 0.037.
